# Test results: PubChem BioAssay (EPA / NIEHS)
# Several values for one entry are separate records, joined by “and”; a condition that tells them apart may be missing. Equal values may be shown once. More than one record can exist for a structure, and the calls need not agree. Activity calls are given as the source filed them. Rule for the calls: active = hit-call score of the fitted dose curve at least 0.9, where 1 is the maximum; inactive = score below 0.9.
# Key:
# [1] = APR_HepG2_NuclearSize_72hr: Apredica 72-hour HepG2 Assay for Nuclear Size (AID 2282925); conditions: high-content imaging, actives raise or lower the signal
# In short: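 HepG2 cells were exposed to compounds at ten concentrations from 0.39 to 200 uM (duplicate, 0.5% DMSO final) for 72 hr. After fixation in 3.7% formaldehyde, nuclei were stained with Hoechst 33342 (2 ug/mL) and imaged at 20x.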
# [2] = ATG_CRE_CIS: Attagene CIS-FACTORIAL HepG2 Assay for human cAMP Responsive Element (CRE) binding protein 3 (AID 2282926); conditions: HepG2 CRE cis-reporter, Attagene multiplexed mRNA; actives raise or lower the signal
# In short: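 HepG2 cells transiently transfected with cis-element-driven multiple reporter transcription units; CRE reporter mRNA measured 24 h after dosing by RT-PCR, 6-FAM labelling, HpaI digestion and capillary electrophoresis. Bidirectional fit versus DMSO baseline.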
# [3] = molecular target: CCAAT/enhancer-binding protein beta (Homo sapiens) (UniProt P17676); assay: ATG_C_EBP_CIS: Attagene CIS-FACTORIAL HepG2 Assay for human CCAAT/Enhancer Binding Protein (C/EBP) beta (AID 2282927); conditions: HepG2 Attagene cis-factorial transcription factor reporter; actives raise or lower the signal
# In short: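 RT-PCR/capillary electrophoresis fluorescence of reporter mRNA, 24 h post-dose, in HepG2 cells carrying transfected cis-promoter reporter units. Bidirectional curve fitting against DMSO baseline captures gain or loss of signal.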
# [4] = ATG_CMV_CIS: Attagene CIS-FACTORIAL HepG2 Assay for human CMV (Internal Marker) (AID 2282928); conditions: HepG2 CMV promoter reporter, transcription factor profiling; actives raise or lower the signal;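 note: endpoint acts as a background internal control marker rather than a target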
# In short: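 Endogenous transcription factor activity read in HepG2 via transfected cis-promoter reporter units. After 24 h dosing, reporter mRNA measured by RT-PCR/capillary electrophoresis; gain or loss of signal fit relative to DMSO.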
# [5] = ATG_DR4_LXR_CIS: Attagene CIS-FACTORIAL HepG2 Assay for human Liver X Receptor (LXR), DR4 submotif (AID 2282929); conditions: HepG2 Attagene DR4 cis-reporter, mRNA transcription; actives raise or lower the signal
# In short: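 DR4 cis-reporter in HepG2, 24 h exposure. Detection: RT-PCR, 6-FAM labelling, CE fragment analysis. Endpoint fitted bidirectionally, DMSO = baseline.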
# [6] = molecular target: Aryl hydrocarbon receptor (Homo sapiens) (UniProt P35869); assay: ATG_Ahr_CIS: Attagene CIS-FACTORIAL HepG2 Assay for human Aryl Hydrocarbon Receptor (Ahr) (AID 2282930); conditions: HepG2 AhR cis-factorial reporter transcription; actives raise or lower the signal
# In short: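 HepG2 cells transiently transfected with cis-element-driven multiplexed reporter transcription units; endogenous transcription factor activity measured as reporter mRNA 24 h after dosing. RT-PCR, 6-FAM labelling, HpaI digestion, capillary electrophoresis; bidirectional fitting versus DMSO baseline.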
# [7] = ATG_AP_1_CIS: Attagene CIS-FACTORIAL HepG2 Assay for human Activator Protein 1 (AP-1) (AID 2282931); conditions: HepG2 Attagene cis-factorial AP-1 reporter mRNA; actives raise or lower the signal
# In short: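 Cis-regulated reporter units transiently expressed in HepG2 report endogenous transcription-factor activity. Signal: reporter mRNA at 24 h, via RT-PCR and fluorescent capillary electrophoresis. Endpoint derived by bidirectional fitting, DMSO as negative control.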
# [8] = ATG_AP_2_CIS: Attagene CIS-FACTORIAL HepG2 Assay for human Activator Protein 2 (AP-2) (AID 2282932); conditions: HepG2 AP-2 cis-reporter, Attagene transcription factor profiling; actives raise or lower the signal
# In short: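 Bidirectional curve fitting against DMSO was applied to reporter mRNA signals from HepG2 cells 24 h after dosing. Cis-promoter reporter units, transiently transfected, were read by RT-PCR plus capillary electrophoresis.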
# [9] = ATG_BRE_CIS: Attagene CIS-FACTORIAL HepG2 Assay for human Bone Morphogenetic Protein (BMP) Response Element (BRE) (AID 2282933); conditions: HepG2 BMP response element reporter, Attagene transcription factor profiling; actives raise or lower the signal
# In short: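 Endogenous transcription factor activity read in transiently transfected HepG2 cells after 24 h chemical exposure. Bidirectional curve fitting against DMSO; readout is reporter transcript level by RT-PCR with capillary electrophoresis of labelled products.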
# [10] = molecular target: Transcription factor E2F1 (Homo sapiens) (UniProt Q01094); assay: ATG_E2F_CIS: Attagene CIS-FACTORIAL HepG2 Assay for human E2F Transcription Factor 1 (AID 2282935); conditions: HepG2 Attagene cis-reporter, E2F reporter RNA transcripts; actives raise or lower the signal
# In short: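 Multiplexed cis-reporter assay: HepG2, transient transfection, 24 h dosing, mRNA quantitation by labeled RT-PCR and CE.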
# [11] = ATG_E_Box_CIS: Attagene CIS-FACTORIAL HepG2 Assay for human Enhancer Box (E-box) (AID 2282936); conditions: HepG2 E-box cis-reporter transcription, actives raise or lower the signal
# In short: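 Multiplexed CIS reporter system in transiently transfected HepG2 cells measures native transcription factor activity. Reporter RNA after 24 h exposure is profiled by RT-PCR-capillary electrophoresis.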
# [12] = ATG_M_61_CIS: Attagene CIS-FACTORIAL HepG2 Assay for M61 Transcription Factor (Internal Marker) (AID 2282937); conditions: HepG2 Attagene CIS-FACTORIAL M61 internal marker reporter; actives raise or lower the signal
# In short: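 Background-control endpoint: HepG2 cells with cis-regulated reporter constructs, 24 h exposure, reporter mRNA detected via fluorescent primer extension and capillary electrophoresis; values from bidirectional fitting with DMSO baseline.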
# [13] = ATG_EGR_CIS: Attagene CIS-FACTORIAL HepG2 Assay for human Early Growth Response 1 (EGR1) (AID 2282938); conditions: HepG2 Attagene CIS-FACTORIAL EGR reporter mRNA; actives raise or lower the signal
# In short: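 Endpoint derived by bidirectional fitting versus DMSO vehicle. Method: cis-promoter reporter units transfected into HepG2, 24 h dosing, RNA isolation, RT-PCR with 6-FAM primer extension and HpaI digestion, then capillary electrophoresis fluorescence detection.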
# [14] = ATG_M_19_CIS: Attagene CIS-FACTORIAL HepG2 Assay for M19 Transcription Factor (Internal Marker) (AID 2282939); conditions: HepG2 Attagene CIS-FACTORIAL M19 internal marker reporter; actives raise or lower the signal
# In short: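 Internal marker readout, fitted in both directions against DMSO, from HepG2 cells carrying transfected cis-element reporter constructs; RT-PCR and capillary electrophoresis of reporter mRNA after 24 h exposure.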
# [15] = ATG_ERE_CIS: Attagene CIS-FACTORIAL HepG2 Assay for Estrogen Response Element (ERE) (AID 2282940); conditions: HepG2 ERE cis-reporter, Attagene RNA transcript; actives raise or lower the signal
# In short: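 After 24 h compound treatment, RNA from transfected HepG2 cells was reverse-transcribed, reporter cDNA PCR-amplified, FAM-labelled, HpaI-cut and resolved by capillary electrophoresis. ERE-driven cis reporter transcripts reflect endogenous factors; gain or loss scored against DMSO.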
# [16] = ATG_Ets_CIS: Attagene CIS-FACTORIAL HepG2 Assay for human Erythroblast Transformation Specific (ETS) (AID 2282941); conditions: HepG2 ETS cis-reporter transcription, actives raise or lower the signal
# In short: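 Steps: transfect HepG2 with multiple reporter units; treat compound 24 h; isolate RNA, DNase-treat, reverse-transcribe; PCR-amplify, label with 6-FAM, digest with HpaI; separate by capillary electrophoresis. Activity fitted both directions versus DMSO.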
# [17] = molecular target: Hepatocyte nuclear factor 3-beta (Homo sapiens) (UniProt Q9Y261); assay: ATG_FoxA2_CIS: Attagene CIS-FACTORIAL HepG2 Assay for human Forkhead box A2 (FOXA2) (AID 2282942); conditions: HepG2 cis-reporter transcription factor activity, 24 h; actives raise or lower the signal
# In short: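 Measured: reporter mRNA induction or loss in HepG2 transiently carrying multiple cis-regulated reporter units, 24 h after dosing. Quantified by RT-PCR plus capillary electrophoresis, normalised to DMSO.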
# [18] = ATG_FoxO_CIS: Attagene CIS-FACTORIAL HepG2 Assay for human Forkhead box O (FoxO) (AID 2282943); conditions: HepG2 Attagene cis-reporter, FoxO element, mRNA; actives raise or lower the signal
# In short: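 HepG2 cells transiently transfected with cis-promoter-driven multiple reporter transcription units; 24 h after chemical dosing, reporter mRNA quantified by RT-PCR, fluorescent primer extension, HpaI digestion and capillary electrophoresis. Bidirectional fitting versus DMSO baseline.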
# [19] = ATG_GATA_CIS: Attagene CIS-FACTORIAL HepG2 Assay for human GATA Binding Protein (AID 2282944); conditions: HepG2 GATA cis-element reporter, Attagene multiplex mRNA; actives raise or lower the signal
# In short: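 Reporter transcripts from a GATA cis-regulated unit, among multiplexed reporters in transfected HepG2 cells, were measured by RT-PCR with capillary electrophoresis after 24 h dosing. Induction or loss scored relative to DMSO.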
# [20] = molecular target: Retinoic acid receptor alpha (Homo sapiens) (UniProt P10276); assay: ATG_DR5_RAR_CIS: Attagene CIS-FACTORIAL HepG2 Assay for human Retinoic Acid Receptor Alpha (RARE), DR5 submotif (AID 2282934); conditions: HepG2 Attagene cis-factorial RARE DR5 reporter, mRNA; actives raise or lower the signal
# In short: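 HepG2 cells transiently transfected with multiplexed reporter units under cis (DR5 RARE) promoters, so endogenous transcription factor activity is measured. After 24 h compound exposure, reporter mRNA is quantified by RT-PCR with fluorescent labelling and capillary electrophoresis; bidirectional fitting versus DMSO.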
# CCAAT/enhancer-binding protein beta (Homo sapiens), sequence (P17676 whole entry, looked up): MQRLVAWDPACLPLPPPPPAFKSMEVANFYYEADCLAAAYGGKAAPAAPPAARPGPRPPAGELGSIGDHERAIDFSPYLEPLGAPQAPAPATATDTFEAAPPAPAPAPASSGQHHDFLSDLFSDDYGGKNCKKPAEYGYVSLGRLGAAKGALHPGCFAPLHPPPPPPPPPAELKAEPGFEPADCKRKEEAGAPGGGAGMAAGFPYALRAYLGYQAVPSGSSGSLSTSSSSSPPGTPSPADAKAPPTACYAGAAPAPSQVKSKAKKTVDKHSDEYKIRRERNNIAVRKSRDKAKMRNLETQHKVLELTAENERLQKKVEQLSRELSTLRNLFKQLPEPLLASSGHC
# Hepatocyte nuclear factor 3-beta (Homo sapiens), sequence (Q9Y261 whole entry, looked up): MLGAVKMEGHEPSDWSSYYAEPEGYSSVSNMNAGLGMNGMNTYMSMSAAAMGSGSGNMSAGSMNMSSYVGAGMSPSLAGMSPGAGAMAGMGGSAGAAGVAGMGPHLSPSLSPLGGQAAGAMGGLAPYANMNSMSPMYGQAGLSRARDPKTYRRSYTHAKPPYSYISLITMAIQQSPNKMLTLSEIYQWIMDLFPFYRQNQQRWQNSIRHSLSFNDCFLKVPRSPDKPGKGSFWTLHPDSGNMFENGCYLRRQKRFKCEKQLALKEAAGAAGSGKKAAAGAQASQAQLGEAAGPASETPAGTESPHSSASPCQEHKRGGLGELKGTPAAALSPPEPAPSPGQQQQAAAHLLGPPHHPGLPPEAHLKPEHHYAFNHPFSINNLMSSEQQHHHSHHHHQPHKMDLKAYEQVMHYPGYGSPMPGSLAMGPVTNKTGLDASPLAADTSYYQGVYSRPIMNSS
# Transcription factor E2F1 (Homo sapiens), sequence (Q01094 whole entry, looked up): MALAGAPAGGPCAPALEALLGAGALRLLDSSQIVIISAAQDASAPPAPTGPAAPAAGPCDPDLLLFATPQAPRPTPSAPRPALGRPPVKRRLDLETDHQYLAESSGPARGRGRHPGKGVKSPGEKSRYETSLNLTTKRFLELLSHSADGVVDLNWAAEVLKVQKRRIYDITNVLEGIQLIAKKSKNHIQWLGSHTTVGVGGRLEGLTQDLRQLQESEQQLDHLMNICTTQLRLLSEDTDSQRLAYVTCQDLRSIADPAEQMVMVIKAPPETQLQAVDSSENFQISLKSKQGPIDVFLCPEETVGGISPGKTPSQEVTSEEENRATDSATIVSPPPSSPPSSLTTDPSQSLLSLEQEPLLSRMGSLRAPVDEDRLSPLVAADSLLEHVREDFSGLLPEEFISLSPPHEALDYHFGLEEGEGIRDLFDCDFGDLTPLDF
# Aryl hydrocarbon receptor (Homo sapiens), sequence (P35869 whole entry, looked up): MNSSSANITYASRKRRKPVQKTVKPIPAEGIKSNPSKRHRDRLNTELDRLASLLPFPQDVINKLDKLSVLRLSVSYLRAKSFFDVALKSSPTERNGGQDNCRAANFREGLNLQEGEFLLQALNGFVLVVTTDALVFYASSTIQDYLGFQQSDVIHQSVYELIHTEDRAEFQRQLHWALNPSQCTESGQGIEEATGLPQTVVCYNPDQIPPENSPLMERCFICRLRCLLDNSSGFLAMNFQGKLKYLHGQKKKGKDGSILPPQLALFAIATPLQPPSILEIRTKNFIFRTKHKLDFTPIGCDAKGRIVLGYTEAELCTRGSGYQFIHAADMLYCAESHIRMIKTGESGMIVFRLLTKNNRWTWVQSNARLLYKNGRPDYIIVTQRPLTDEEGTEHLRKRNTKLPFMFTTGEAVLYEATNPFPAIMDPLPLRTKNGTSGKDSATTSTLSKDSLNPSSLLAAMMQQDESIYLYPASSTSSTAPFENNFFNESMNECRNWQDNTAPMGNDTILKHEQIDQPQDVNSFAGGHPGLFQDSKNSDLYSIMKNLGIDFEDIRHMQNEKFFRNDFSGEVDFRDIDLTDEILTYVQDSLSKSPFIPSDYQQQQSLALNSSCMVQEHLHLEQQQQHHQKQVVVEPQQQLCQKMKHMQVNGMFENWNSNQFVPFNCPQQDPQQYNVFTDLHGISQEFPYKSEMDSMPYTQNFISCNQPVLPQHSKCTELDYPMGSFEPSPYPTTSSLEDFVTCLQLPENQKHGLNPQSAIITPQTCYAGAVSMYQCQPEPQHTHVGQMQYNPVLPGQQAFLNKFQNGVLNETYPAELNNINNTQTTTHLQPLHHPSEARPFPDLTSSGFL
# Retinoic acid receptor alpha (Homo sapiens), sequence (P10276 whole entry, looked up): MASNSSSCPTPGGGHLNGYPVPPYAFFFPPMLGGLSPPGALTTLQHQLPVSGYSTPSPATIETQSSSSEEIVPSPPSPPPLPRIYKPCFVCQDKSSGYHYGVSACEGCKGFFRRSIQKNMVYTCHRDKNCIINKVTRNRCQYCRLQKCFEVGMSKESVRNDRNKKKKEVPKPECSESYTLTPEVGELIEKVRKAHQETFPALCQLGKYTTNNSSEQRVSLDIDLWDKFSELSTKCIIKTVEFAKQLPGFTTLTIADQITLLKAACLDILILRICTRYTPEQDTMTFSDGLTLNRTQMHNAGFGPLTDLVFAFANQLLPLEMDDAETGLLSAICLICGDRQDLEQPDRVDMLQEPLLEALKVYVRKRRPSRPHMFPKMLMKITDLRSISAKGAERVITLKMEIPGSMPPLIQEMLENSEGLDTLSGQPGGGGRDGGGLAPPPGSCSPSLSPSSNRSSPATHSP
compound,measurement,setting,value
CCCCCCCCCCCCCCO,outcome,[1],inactive
same,outcome,[2],inactive
same,AC50,[3],74.3 µM (active)
same,AC50,[4],29.4 µM (active)
same,AC50,[5],78 µM (active)
same,AC50,[6],114 µM (active)
same,outcome,[7],inactive
same,AC50,[8],166 µM (active)
same,AC50,[9],166 µM (active)
same,AC50,[10],158 µM (active)
same,AC50,[11],129 µM (active)
same,outcome,[12],inactive
same,outcome,[13],inactive
same,outcome,[14],inactive
same,outcome,[15],inactive
same,AC50,[16],159 µM (active)
same,AC50,[17],138 µM (active)
same,outcome,[18],inactive
same,AC50,[19],179 µM (active)
c1ccc2c(c1)-c1cccc3c1c-2cc1ccccc13,outcome,[1],inactive
same,outcome,[2],inactive
same,outcome,[3],inactive
same,outcome,[4],inactive
same,outcome,[5],inactive
same,AC50,[6],57 nM (active) and 28.1 µM (active)
same,outcome,[7],inactive
same,outcome,[8],inactive
same,outcome,[9],inactive
same,outcome,[20],inactive
same,outcome,[10],inactive
same,outcome,[11],inactive
same,outcome,[12],inactive
same,outcome,[13],inactive
same,outcome,[14],inactive
same,AC50,[15],0.929 µM (active)
same,outcome,[15],inactive
same,outcome,[16],inactive
same,outcome,[17],inactive
same,outcome,[18],inactive
same,outcome,[19],inactive
O=C(O)c1cccc(C[C@@H]2COc3ccc(OCc4nc5cc(F)ccc5s4)cc3[C@@H]2O)c1,outcome,[1],inactive
same,outcome,[2],inactive
same,outcome,[3],inactive
same,outcome,[4],inactive
same,AC50,[5],100 µM (active)
same,outcome,[6],inactive
same,AC50,[7],158 µM (active)
same,AC50,[8],167 µM (active)
same,outcome,[9],inactive
same,outcome,[10],inactive
same,AC50,[11],66.9 µM (active)
same,outcome,[12],inactive
same,outcome,[13],inactive
same,outcome,[14],inactive
same,outcome,[15],inactive
same,outcome,[16],inactive
same,outcome,[17],inactive
same,outcome,[18],inactive
same,outcome,[19],inactive
COS(C)(=O)=O,outcome,[1],inactive
same,outcome,[2],inactive
same,outcome,[3],inactive
same,outcome,[4],inactive
same,outcome,[5],inactive
same,AC50,[6],22.1 µM (active)
same,outcome,[7],inactive
same,outcome,[8],inactive
same,outcome,[9],inactive
same,outcome,[10],inactive
same,outcome,[11],inactive
same,outcome,[12],inactive
same,outcome,[14],inactive
same,outcome,[15],inactive
same,outcome,[16],inactive
same,outcome,[17],inactive
same,outcome,[18],inactive
same,outcome,[19],inactive
Cc1ncc([C@@H](CCCCCCc2ccc3c(n2)NCCC3)CC(=O)O)cn1,AC50,[1],0.0398 µM (active)
same,outcome,[2],inactive
same,outcome,[3],inactive
same,outcome,[4],inactive
same,outcome,[5],inactive
same,outcome,[6],inactive
same,AC50,[7],0.0172 µM (active)
same,outcome,[8],inactive
same,outcome,[9],inactive
same,outcome,[10],inactive
same,outcome,[11],inactive
same,outcome,[12],inactive
same,outcome,[14],inactive
same,outcome,[15],inactive
same,outcome,[16],inactive
same,outcome,[17],inactive
same,outcome,[18],inactive
same,outcome,[19],inactive
CCCCN1C(=O)[C@@H]([C@H](O)C2CCCCC2)NC(=O)C12CCN(Cc1ccc(Oc3ccc(C(=O)O)cc3)cc1)CC2,outcome,[1],inactive
same,outcome,[2],inactive
same,AC50,[3],32.9 µM (active)
same,outcome,[4],inactive
same,AC50,[5],71.5 µM (active)
same,outcome,[6],inactive
same,outcome,[7],inactive
same,outcome,[8],inactive
same,outcome,[9],inactive
same,outcome,[10],inactive
same,outcome,[11],inactive
same,outcome,[12],inactive
same,outcome,[13],inactive
same,outcome,[14],inactive
same,outcome,[15],inactive
same,outcome,[16],inactive
same,outcome,[17],inactive
same,outcome,[18],inactive
same,outcome,[19],inactive
C=CN1CCCC1=O,outcome,[1],inactive
same,outcome,[2],inactive
same,outcome,[3],inactive
same,outcome,[4],inactive
same,outcome,[5],inactive
same,outcome,[6],inactive
same,outcome,[7],inactive
same,outcome,[8],inactive
same,outcome,[9],inactive
same,outcome,[10],inactive
same,outcome,[11],inactive
same,outcome,[12],inactive
same,outcome,[13],inactive
same,outcome,[14],inactive
same,outcome,[15],inactive
same,outcome,[16],inactive
same,outcome,[17],inactive
same,outcome,[18],inactive
same,outcome,[19],inactive
